Structures are written as SMILES. Several values for one entry are separate records, joined by “and”; a condition that tells them apart may be missing. Equal values may be shown once. Some structures have more than one record in an assay (separate samples or runs), and their calls can disagree. Some of the results follow. Activity calls are given as the source filed them. Rule as the data show it, unless noted: active = inhibition above about 28%; inactive = the rest.

The target in test [1] is Nuclear receptor coactivator 3 (Homo sapiens) (UniProt Q9Y6Q9). The test is described as follows: SRC3 coactivator transcriptional activity inhibitors, confirmation, cell-based, luminescence, quadruplicate (AID 588792;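 active = mean inhibition over 43.08%, the solvent-only control mean plus 3 SD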;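 also: 0% = DMSO treated cells and 100% = gossypol at 36 µM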). Conditions: HEK293 GAL4-SRC3 luciferase reporter, at 3.6 µM, stronger effect = higher value. Background: A reporter such as luciferase makes a cellular process visible.
Sequence of Nuclear receptor coactivator 3 (Homo sapiens) (Q9Y6Q9 whole entry, looked up, the tested form may be a part): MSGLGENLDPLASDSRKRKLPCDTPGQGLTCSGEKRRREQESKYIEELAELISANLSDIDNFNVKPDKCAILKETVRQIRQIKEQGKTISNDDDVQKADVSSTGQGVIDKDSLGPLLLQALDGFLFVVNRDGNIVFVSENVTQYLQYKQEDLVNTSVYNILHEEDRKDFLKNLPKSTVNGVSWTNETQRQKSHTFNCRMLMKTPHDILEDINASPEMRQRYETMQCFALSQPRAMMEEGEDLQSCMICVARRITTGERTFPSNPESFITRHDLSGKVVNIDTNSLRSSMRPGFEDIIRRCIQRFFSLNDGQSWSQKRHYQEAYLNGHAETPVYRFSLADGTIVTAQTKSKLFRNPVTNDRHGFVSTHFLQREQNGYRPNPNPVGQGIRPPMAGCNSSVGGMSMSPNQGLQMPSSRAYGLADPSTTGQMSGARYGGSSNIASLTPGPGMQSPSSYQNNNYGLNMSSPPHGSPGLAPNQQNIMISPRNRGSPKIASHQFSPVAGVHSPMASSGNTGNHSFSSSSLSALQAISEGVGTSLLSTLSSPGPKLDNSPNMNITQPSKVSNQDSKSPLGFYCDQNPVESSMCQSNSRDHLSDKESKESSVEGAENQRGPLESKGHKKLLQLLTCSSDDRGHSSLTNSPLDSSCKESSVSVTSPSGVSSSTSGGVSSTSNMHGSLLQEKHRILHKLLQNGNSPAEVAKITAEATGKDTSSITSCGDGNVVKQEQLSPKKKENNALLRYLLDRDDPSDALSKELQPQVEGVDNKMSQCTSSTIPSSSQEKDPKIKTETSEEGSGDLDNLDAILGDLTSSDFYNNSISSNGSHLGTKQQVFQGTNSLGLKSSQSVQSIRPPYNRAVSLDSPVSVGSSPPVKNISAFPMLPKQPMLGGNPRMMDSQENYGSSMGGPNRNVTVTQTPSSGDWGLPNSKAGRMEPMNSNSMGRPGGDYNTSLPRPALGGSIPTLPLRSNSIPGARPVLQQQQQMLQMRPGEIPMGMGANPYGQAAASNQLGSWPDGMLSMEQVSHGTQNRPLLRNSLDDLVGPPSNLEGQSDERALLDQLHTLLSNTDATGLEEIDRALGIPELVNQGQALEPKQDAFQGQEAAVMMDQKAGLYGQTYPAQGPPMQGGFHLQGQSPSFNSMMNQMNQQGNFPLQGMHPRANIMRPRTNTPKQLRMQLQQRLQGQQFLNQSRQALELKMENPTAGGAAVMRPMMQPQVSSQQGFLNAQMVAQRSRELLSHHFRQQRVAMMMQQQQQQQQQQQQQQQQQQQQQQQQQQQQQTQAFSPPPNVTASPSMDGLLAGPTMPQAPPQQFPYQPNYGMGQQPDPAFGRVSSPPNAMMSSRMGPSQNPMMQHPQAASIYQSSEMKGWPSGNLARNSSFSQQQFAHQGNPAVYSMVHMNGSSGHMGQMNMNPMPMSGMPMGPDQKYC

The subject of test [2] is transactivating tegument protein VP16 (Human herpesvirus 1), Gal4-VP16 luciferase reporter. As to the kind of experiment: VP16 transactivation inhibitors, counter-screen for SRC3 inhibitor project, cell-based, luminescence, high throughput (AID 588794; in the data active = inhibition above about 30%). Conditions: mammalian cells, VP16-driven luciferase reporter luminescence; at 3.6 µM; stronger effect = higher value. In general terms: A counterscreen serves to expose hits that act by an unwanted route or on another target.

Test [3] deals with Nuclear receptor coactivator 1 (Homo sapiens) (UniProt Q15788). The test is described as follows: SRC1 coactivator transcriptional activity inhibitors, confirmation, cell-based, luminescence, quadruplicate (AID 588820;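 active = mean inhibition above 46.68%, the untreated control wells mean plus 3 SD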;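 also: 0% = DMSO wells and 100% = gossypol 36 µM treated wells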). Conditions: HEK293 GAL4-SRC1 luciferase reporter, at 3.6 µM, stronger effect = higher value.
Sequence of Nuclear receptor coactivator 1 (Homo sapiens) (Q15788 whole entry, looked up, the tested form may be a part): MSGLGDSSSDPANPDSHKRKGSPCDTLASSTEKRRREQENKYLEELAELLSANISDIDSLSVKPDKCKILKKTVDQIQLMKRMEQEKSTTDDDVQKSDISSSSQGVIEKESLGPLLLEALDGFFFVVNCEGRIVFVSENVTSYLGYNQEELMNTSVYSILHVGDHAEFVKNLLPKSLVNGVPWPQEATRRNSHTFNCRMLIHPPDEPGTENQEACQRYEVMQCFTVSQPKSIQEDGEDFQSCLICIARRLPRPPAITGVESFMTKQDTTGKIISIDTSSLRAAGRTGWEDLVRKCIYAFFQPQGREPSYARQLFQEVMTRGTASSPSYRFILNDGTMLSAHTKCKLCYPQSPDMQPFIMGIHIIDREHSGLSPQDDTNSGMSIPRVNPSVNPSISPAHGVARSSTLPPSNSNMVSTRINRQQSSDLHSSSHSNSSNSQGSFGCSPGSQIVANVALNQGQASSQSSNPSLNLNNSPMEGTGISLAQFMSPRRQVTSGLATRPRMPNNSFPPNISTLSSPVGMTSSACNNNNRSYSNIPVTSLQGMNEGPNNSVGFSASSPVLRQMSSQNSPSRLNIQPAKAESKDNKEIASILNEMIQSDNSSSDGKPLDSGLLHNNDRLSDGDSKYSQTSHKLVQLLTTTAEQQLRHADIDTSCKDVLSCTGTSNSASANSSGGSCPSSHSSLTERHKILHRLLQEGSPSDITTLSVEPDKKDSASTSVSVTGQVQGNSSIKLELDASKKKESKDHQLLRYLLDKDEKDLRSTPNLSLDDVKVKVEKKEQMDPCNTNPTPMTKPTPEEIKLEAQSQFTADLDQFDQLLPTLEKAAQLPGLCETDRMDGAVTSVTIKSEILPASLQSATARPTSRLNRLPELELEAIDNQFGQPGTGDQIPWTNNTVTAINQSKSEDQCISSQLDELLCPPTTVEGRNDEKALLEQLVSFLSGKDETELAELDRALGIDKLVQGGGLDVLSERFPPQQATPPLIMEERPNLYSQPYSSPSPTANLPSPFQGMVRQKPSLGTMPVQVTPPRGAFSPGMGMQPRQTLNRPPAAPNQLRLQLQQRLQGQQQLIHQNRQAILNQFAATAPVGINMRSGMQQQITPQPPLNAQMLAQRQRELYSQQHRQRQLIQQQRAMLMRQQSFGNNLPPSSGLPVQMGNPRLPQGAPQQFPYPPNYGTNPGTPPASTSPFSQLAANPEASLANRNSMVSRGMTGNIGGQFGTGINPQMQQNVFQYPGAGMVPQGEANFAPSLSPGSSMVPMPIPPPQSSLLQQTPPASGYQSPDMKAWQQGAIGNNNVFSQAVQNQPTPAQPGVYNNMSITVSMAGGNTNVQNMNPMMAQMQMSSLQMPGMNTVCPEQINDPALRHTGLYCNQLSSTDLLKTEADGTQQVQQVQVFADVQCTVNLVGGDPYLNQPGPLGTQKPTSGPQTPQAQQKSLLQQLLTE
Test [4] is described as follows: VP16 transactivation inhibitors, counter-screen for SRC1 inhibitor project, cell-based, luminescence, high throughput (AID 588824; in the data active = inhibition above about 25%). Conditions: cell-based VP16 transactivation luciferase luminescence; at 3.6 µM; stronger effect = higher value.
Test [5] is described as follows: StAR promoter reporter inhibitors, counter-screen for LRH-1 inverse agonist project, cell-based, luminescence, high throughput (AID 651611). Conditions: StAR promoter luciferase reporter counterscreen, at 3.6 µM, stronger effect = higher value.
Test [6] has as its target Nuclear receptor subfamily 5 group A member 2 (Homo sapiens) (UniProt O00482). The test is described as follows: LRH-1 (NR5A2) inverse agonists, retest, confirmation, cell-based, luminescence (AID 651613; in the data active = inhibition above about 42%;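 also: HEK293T cells co-transfected with LRH-1 and StAR promoter luciferase reporter; 0% = vehicle wells and 100% = parental cells lacking receptor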). Conditions: cell-based LRH-1 luciferase reporter, inverse agonism; at 3.6 µM; stronger effect = higher value.
Test [7] addresses Steroidogenic factor 1 (Homo sapiens) (UniProt Q13285). The test is described as follows: SF1 (NR5A1) inverse agonists, counter-screen for LRH-1 inverse agonist project, cell-based, luminescence, high throughput (AID 651614; in the data active = inhibition above about 44%;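 also: cells cotransfected with StAR promoter reporter and SF1 expression vector; 0% = vehicle on cells with receptor and 100% = vehicle on cells lacking receptor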). Conditions: cell-based SF1 luciferase reporter, at 3.6 µM, stronger effect = higher value.
Test [8] is described as follows: VP16 transactivation reporter inhibitors, counter-screen for LRH-1 inverse agonist project, cell-based, luminescence, high throughput (AID 651615; in the data active = inhibition above about 33%). Conditions: Gal4-VP16 luciferase reporter cells, at 3.6 µM, stronger effect = higher value.
Test [9] is described as follows: growth loss of phage-infected RecBCD+ E. coli, confirmation, RecBCD inhibitor project, absorbance, E. coli V66, T4 gene 2 phage (AID 651982;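 active = mean inhibition over triplicates exceeding the hit threshold derived in the original primary screen, cut at about 11% in these data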). Conditions: E. coli V66 + T4 2- phage, growth OD; at 11.9 µM; stronger effect = higher value.
Test [10] is described as follows: E. coli viability inhibition, counter-screen for RecBCD inhibitor project, absorbance, high throughput (AID 651983; in the data active = inhibition above about 20%;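 also: E. coli strain V66 grown with compound alone and no phage infection; 0% = bacteria with DMSO vehicle only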). Conditions: absorbance (OD) growth, at 11.9 µM, stronger effect = higher value.
A short description of test [11]: growth loss of phage-infected AddAB-carrying E. coli, confirmation, counter-screen for RecBCD inhibitor project, absorbance, E. coli V3065, T4 phage (AID 651984;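 active = mean inhibition above the solvent-only control wells' mean plus 3 SD, cut at about 22% in these data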;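 also: higher means less bacterial growth from phage killing when AddAB is blocked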). Conditions: E. coli expressing H. pylori AddAB + T4 phage, OD growth; at 11.9 µM; stronger effect = higher value; gene 2 mutant T4, recBCD-deleted host.

Sequence of Steroidogenic factor 1 (Homo sapiens) (Q13285 whole entry, looked up, the tested form may be a part): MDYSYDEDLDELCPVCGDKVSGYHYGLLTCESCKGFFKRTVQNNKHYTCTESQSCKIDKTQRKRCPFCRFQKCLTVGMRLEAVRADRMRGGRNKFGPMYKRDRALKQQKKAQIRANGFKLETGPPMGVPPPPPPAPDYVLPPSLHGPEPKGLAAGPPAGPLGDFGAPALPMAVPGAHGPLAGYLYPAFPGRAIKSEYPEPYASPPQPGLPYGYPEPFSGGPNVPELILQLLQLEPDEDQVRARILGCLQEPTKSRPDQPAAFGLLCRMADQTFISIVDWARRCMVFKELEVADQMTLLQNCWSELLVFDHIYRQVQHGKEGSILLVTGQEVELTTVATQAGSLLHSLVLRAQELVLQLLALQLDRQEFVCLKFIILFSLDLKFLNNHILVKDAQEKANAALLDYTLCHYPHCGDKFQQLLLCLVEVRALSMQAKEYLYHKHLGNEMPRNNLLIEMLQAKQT
Sequence of Nuclear receptor subfamily 5 group A member 2 (Homo sapiens) (O00482 whole entry, looked up): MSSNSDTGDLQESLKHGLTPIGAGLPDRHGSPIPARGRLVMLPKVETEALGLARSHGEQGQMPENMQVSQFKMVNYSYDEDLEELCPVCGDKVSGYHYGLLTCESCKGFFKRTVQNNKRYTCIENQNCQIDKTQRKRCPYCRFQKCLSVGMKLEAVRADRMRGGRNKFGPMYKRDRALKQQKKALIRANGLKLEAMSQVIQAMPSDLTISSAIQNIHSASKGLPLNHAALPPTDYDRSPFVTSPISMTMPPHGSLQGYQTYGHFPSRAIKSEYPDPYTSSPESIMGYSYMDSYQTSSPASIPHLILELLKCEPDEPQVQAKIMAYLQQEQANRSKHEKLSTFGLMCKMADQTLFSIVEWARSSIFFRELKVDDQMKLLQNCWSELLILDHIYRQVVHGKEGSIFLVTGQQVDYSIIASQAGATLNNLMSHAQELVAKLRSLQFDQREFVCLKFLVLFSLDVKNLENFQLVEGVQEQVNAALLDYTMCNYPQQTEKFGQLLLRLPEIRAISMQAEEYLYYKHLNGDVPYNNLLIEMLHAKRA

The term inhibition denotes the relative decrease from the control value, in per cent. Consider `COc1cccc(/C=N\NC(=O)c2ccc(Cn3cc(Br)c([N+](=O)[O-])n3)o2)c1O`, for which the inhibition in [1] was 33% (inactive); in test [2], 38.4% (active); in test [3] it was 35% (inactive); in test [4], 29.9% (active); in test [5], 63.8% (active); in test [6], 74.5% (active). Further, the inhibition was 71.3% (active) in [7] and 73.2% (active) in test [8].

For the molecule `O=C1NC(=O)C(c2ccc(F)cc2)N1` (configuration not stated), the inhibition in test [1] is 3.02% (inactive); in [2] it was -3.31% (inactive); in test [3], -2.47% (inactive); in test [4] it was -5.94% (inactive); in test [5], 11% (inactive); in test [6], 8.89% (inactive). Further, the inhibition in test [7] was 2.89% (inactive); in test [8], 4.11% (inactive).

As for `Cc1ccc(/C=C/C(=O)c2c(C)cc(C)[nH]c2=O)cc1`, the inhibition in [1] is 46.8% (active); in test [2], 40% (active); in test [3], 47% (active); in test [4], 46.4% (active); in test [5] it was 35.3% (active); in test [6], 42.8% (active). Further, the inhibition in [7] is 50.4% (active); in test [8] it was 60.4% (active).

For the molecule `Nc1nc(N)c2c(ccc3c2ccn3Cc2cccc([N+](=O)[O-])c2)n1`, the inhibition in test [1] was 76.1% (active); in test [2], 42.6% (active); in [3], 71.1% (active); in test [4] it was 40.8% (active); in [5], 72.6% (active); in test [6], 65.6% (active). Further, the inhibition in test [7] was 67.4% (active); in test [8], 43.3% (active).

For `O=C(NN=Cc1ccccc1O)NN=Cc1ccccc1O`, the inhibition in test [1] is 48.5% (active); in test [2] it was 80% (active); in test [3], 24.6% (inactive); in [4], 77.1% (active); in [5], 69.9% (active); in test [6], 97.3% (active). For the same molecule, the inhibition is 86.7% (active) in test [7]; 81.8% (active) in test [8]; 1.25% (inactive) in test [9]; 2.69% (inactive) in test [10]; 6.88% (inactive) in test [11].

For `CCCCCCCCCCn1ccc(=N)cc1`, the inhibition in test [1] was 70.1% (active); in test [2], 81.1% (active); in [3], 51.3% (active); in test [4], 80.4% (active); in [5], 69.4% (active); in test [6], 102% (active). For the same molecule, the results for the inhibition in test [7] and in [8] were 90.2% (active) and 83.7% (active), respectively.

In the case of `COc1ccc(-c2noc(CCCC(=O)O)n2)cc1`, the inhibition was 44.7% (active) in test [1]; 36.1% (active) in test [2]; 30.7% (inactive) in test [3]; 26% (active) in [4]; 39% (active) in test [5]; 47.8% (active) in [6]. The inhibition was 40.1% (inactive) in [7] and 30.7% (inactive) in [8].

As to `NCCCNc1nc(N)c([N+](=O)[O-])c(NC2CCCCC2)n1`, the inhibition is 62.2% (active) in test [1]; 42.4% (active) in test [2]; 7.71% (inactive) in test [3]; 27.1% (active) in [4]; 84.7% (active) in test [5]; 98.5% (active) in test [6]. Moreover, the values for the inhibition in test [7] and in [8] were 82.5% (active) and 88.1% (active), respectively.

On to `O=C(Nc1ccon1)c1nc[nH]c1C(=O)NCc1ccccc1`, for which the inhibition in test [1] was 35.1% (inactive); in test [2], 52.7% (active); in test [3], 27.6% (inactive); in [4], 53.3% (active); in test [5] it was 50.5% (active); in test [6], 58.4% (active). Moreover, the inhibition was 51% (active) in test [7] and 68% (active) in [8].

In the case of `COc1ccc(OC)c(Cc2cnc3nc(N)nc(N)c3c2C)c1`, the inhibition in test [1] is 67% (active); in test [2] it was 27.5% (inactive); in [3], 59.9% (active); in test [4], 28.4% (active); in test [5], 80.7% (active); in test [6] it was 62.3% (active). Further, the inhibition is 52.5% (active) in [7]; 43.9% (active) in [8]; 79.8% (active) in test [9]; 79.2% (active) in test [10]; 85.3% (active) in test [11].

As to `O=C1C(Nc2ccc(O)cc2)=C/C(=N/S(=O)(=O)c2cccs2)c2ccccc21`, the inhibition in test [1] was 85.2% (active); in test [2] it was 72% (active); in test [3], 29.5% (inactive); in test [4], 68% (active); in test [5], 79.7% (active); in test [6] it was 101% (active). Further, the inhibition in [7] is 87.6% (active); in test [8], 95.2% (active).

On to `COc1ccc(C=C2CS(=O)(=O)CC(=Cc3ccc(OC)cc3)C2=O)cc1`, for which the inhibition is 29.7% (inactive) in test [1]; 46.8% (active) in test [2]; -73.9% (inactive) in [3]; 55.9% (active) in [4]; 43.9% (active) in test [5]; 83% (active) in test [6]. Besides, the inhibition was 83.7% (active) in test [7] and 80.1% (active) in test [8].

`Cc1ccc2[nH]c3c(c2c1)CCCC3NC(=O)CCl` (configuration not stated): the inhibition in test [1] was 87.4% (active); in test [2], 84.2% (active); in [3] it was 44.3% (inactive); in test [4] it was 82.4% (active); in test [5], 92% (active); in [6], 106% (active). The figures for the inhibition in test [7] and in test [8] were 96.3% (active) and 92.3% (active), respectively.

`COc1ccccc1-[n+]1c(C)cc(/C=C2\Sc3ccccc3N2C)cc1C`: the inhibition in test [1] was 81.9% (active); in test [2], 85.2% (active); in [3], 8.54% (inactive); in test [4], 79.1% (active); in test [5] it was 38.9% (active); in test [6], 104% (active). Besides, the inhibition in [7] is 83.3% (active); in test [8], 91% (active).

Turning to `Nc1cc2c3c(cccc3c1)C(=O)N(CCN1CCCC1)C2=O`, the inhibition is 16.8% (inactive) in test [1]; 40.7% (active) in test [2]; 38.9% (inactive) in test [3]; 46.9% (active) in [4]; 60.5% (active) in test [5]; 66.6% (active) in test [6]. The inhibition in test [7] was 61.6% (active); in test [8], 69.9% (active).

As for `CCN(CC)c1ccc(C(NC(=O)C(C)C)c2ccc3cccnc3c2O)cc1` (configuration not stated), the inhibition in test [1] is 55.9% (active); in [2] it was 56% (active); in [3], 78.3% (active); in [4], 66.5% (active); in test [5] it was 86.3% (active); in test [6], 103% (active). The inhibition in [7] is 90% (active); in [8], 84.9% (active).

Regarding `COc1ccccc1-n1c(-c2ccccc2)c[n+]2c1CCc1ccccc1-2`, the inhibition is 47.9% (active) and 39.9% (inactive) in test [1]; 72.8% (active) and 57.1% (active) in [2]; 39.1% (inactive) and 29.1% (inactive) in test [3]; 73.8% (active) and 53.7% (active) in test [4]; 58.2% (active) and 36.6% (active) in [5]; 96.8% (active) and 84.2% (active) in test [6]. The inhibition was 84.2% (active) and 76% (active) in test [7]; 83.9% (active) and 70.9% (active) in test [8].

Source of the values: PubChem BioAssay.
